Experimental data reported in PubChem BioAssay (NCI).
About 79,000 compounds went through this panel and 15% of them were active in at least one assay; those are over-represented in the sample as a whole. Cut-off read from the data, not from the text of the source: active = growth inhibition above about 70%; inactive = the rest. Where a SMILES comes first, the peptide text is derived from it. The star is where a group is joined. Trt = c1ccc(C(c2ccccc2)(c2ccccc2)*)cc1; Cbz = O=C(OCc1ccccc1)*; Bz = O=C(c1ccccc1)*

Experiments:
[1] = NCI Yeast Anticancer Drug Screen. Data for the rad50 strain (AID 155);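 note: 0% = growth of vehicle-only cultures of the same strain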; conditions: S. cerevisiae rad50 strain growth inhibition; at 50.0 µM; hits give high values
Procedure, shortened: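 Growth of the mutant yeast was measured after compound exposure and referenced to vehicle-treated cultures.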

[2] = NCI Yeast Anticancer Drug Screen. Data for the mec2-1 strain (AID 157); conditions: S. cerevisiae mec2-1 strain, at 50.0 µM, hits give high values
Procedure, shortened: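 Each compound was tested on mec2-1 yeast, a strain altered in DNA damage repair or cell cycle control. Growth inhibition is reported relative to vehicle.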

[3] = NCI Yeast Anticancer Drug Screen. Data for the sgs1 mgt1 strain (AID 161);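 note: 0% = growth of cultures given vehicle only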; conditions: S. cerevisiae sgs1 mgt1 strain, at 50.0 µM, hits give high values
Procedure, shortened: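 Genetically altered yeast, compound exposure, growth inhibition relative to vehicle.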

[4] = NCI Yeast Anticancer Drug Screen. Data for the cln2 rad14 strain (AID 165);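 note: 0% = growth equal to vehicle treated cultures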; conditions: S. cerevisiae cln2 rad14 strain, at 50.0 µM, hits give high values
Procedure, shortened: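 Test compounds were added to cln2 rad14 yeast cultures; inhibition of growth was then determined by comparison with vehicle treatment.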

[5] = NCI Yeast Anticancer Drug Screen. Data for the bub3 strain (AID 167); conditions: S. cerevisiae bub3 mutant strain, at 50.0 µM, hits give high values
Procedure, shortened: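 Whole-cell yeast assay. The mutant strain was incubated with compounds, and growth inhibition was determined by comparison with vehicle-treated cells.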

[6] = NCI Yeast Anticancer Drug Screen. Data for the mlh1 rad18 strain (AID 175); conditions: S. cerevisiae mlh1 rad18 strain growth inhibition; at 50.0 µM; hits give high values
Procedure, shortened: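 Inhibition values reflect reduced growth of mutant yeast versus vehicle-treated controls following compound exposure; the mutations affect DNA damage repair.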

Measured: growth inhibition

CC(CC#N)=C(c1ccccc1)c1ccccc1
inactive: [1] 17.4% | [2] 18.9% | [3] 14% | [4] 16% | [5] -12.8% | [6] -5.05%

O=C(c1ccc(Cl)cc1)N(C(=S)N1CCN(c2ccccc2)CC1)C1CCCCC1
inactive: [1] 7.95% | [2] -11.3% | [3] -19.5% | [4] 22.7% | [5] -21% | [6] -4.05%

COc1ccc(-c2cc(-c3ccccc3)c(C#N)c(=O)n2C2OC(CO)C(O)C(O)C2O)cc1 (stereo not given)
inactive: [1] -8.2% | [2] 11.6% | [3] 2.45% | [4] 12.8% | [5] -5.6% | [6] -2.05%

CCOC(=O)Oc1ccc(C(=O)NCCC(C)C)cc1OCC
inactive: [1] -11.8% | [2] -10.3% | [3] -8.1% | [4] -69.2% | [5] 25.8% | [6] -6.8%

COC(=O)c1ccccc1NC(=O)c1cccc(Cl)c1
inactive: [1] 20.9% | [2] 6.85% | [3] 20.6% | [4] 16% | [5] 30.4% | [6] 23.7%

Cc1cc2c(cc1[N+](=O)[O-])OCCO2
inactive: [1] 11.3% | [2] 3.9% | [3] 4.55% | [4] -15.5% | [5] -3.25% | [6] 8.55%

COC(=O)C(CSC(=O)c1ccccc1)NC(=O)CNC(=O)CNC(=O)C(CCCCNC(=O)OCc1ccccc1)NC(=O)CNC(=O)C(CSC(c1ccccc1)(c1ccccc1)c1ccccc1)NC(=O)OCc1ccccc1 (stereo not given) (Cbz-C(Trt)GK(Cbz)GGC(Bz)-OMe; configuration not given here)
inactive: [1] -4.85% | [2] 22.9% | [3] 25.8% | [4] -6% | [5] -53.1% | [6] 32.1%

CC1(C)CC(NC(=O)C(C)(C)Oc2ccc(Cl)cc2)CC(C)(C)N1
inactive: [1] 32.5% | [2] 6% | [3] 25.9% | [4] -12% | [5] 9.15% | [6] 25.8%

C/C(=N\NC(=S)N1CCN(c2ccccn2)CC1)c1cccc2cccnc12
inactive: [1] 13.4% | [2] -21.1% | [3] -18.9% | [4] 2.4% | [5] 1.4% | [6] -0.25%

O=C1c2ccc(=O)[nH]c2C(=O)C2CC3=C(CCCC3)CC12 (stereo not given)
inactive: [1] 20.4% | [2] 24.6% | [3] 59.5% | [4] -71.1% | [5] 42.5% | [6] 44.5%

CS(=O)c1ccc(/C=C2/C=Cc3ccccc32)cc1 (stereo not given)
inactive: [1] 32.8% | [2] 27.3% | [3] 30.5% | [4] 22.1% | [5] 48.7% | [6] 36%

COc1ccc(N=C2S/C(=N\C(=Nc3ccccc3)SCc3ccccc3)N(c3ccccc3)C2=Nc2ccc(OC)cc2)cc1
inactive: [1] -4.55% | [2] -5.85% | [3] -8.25% | [4] 4.05% | [5] -6.8% | [6] 5.25%

CN(/N=C/c1cccc2cccnc12)c1ccccc1
inactive: [1] 8.9% | [2] 6.3% | [3] -0.45% | [4] 29.4% | [5] 14.6% | [6] 16.7%

CC(=Nc1ccc(Cl)c(Cl)c1)c1ccncc1
inactive: [1] -31.9% | [2] -10.1% | [3] -58% | [4] -31.6% | [5] 2.1% | [6] -35.1%

O=C1Oc2ccccc2CC1C(=O)c1ccc(Cl)cc1 (stereo not given)
inactive: [1] -7.75% | [2] -0.25% | [3] 8.95% | [4] -61.1% | [5] -21.4% | [6] 7.75%

CC(NC(=O)CNC(=O)CNC(=O)OCc1ccccc1)C(=O)OCc1ccccc1 (stereo not given)
inactive: [1] 4.35% | [2] 1.4% | [3] -3.65% | [4] -3.65% | [5] 1.45% | [6] 5.4%

O=C(O)C1=C(O)CCN=C1
inactive: [1] -24.1% | [2] 2.7% | [3] 11% | [4] -10.8% | [5] -3.95% | [6] 27.1%

Oc1c(Cl)cc(Cl)cc1C1Nc2ccccc2-n2cccc21 (stereo not given)
inactive: [1] -5.2% | [2] -11.8% | [3] 0.4% | [4] 8.95% | [5] 9.25% | [6] 8.2%

NC(=O)CS(=O)CC(N)C(=O)O (stereo not given)
inactive: [1] -5.9% | [2] -34.4% | [3] -46% | [4] -57.1% | [5] -10.9% | [6] -29.6%

OC(CNC1CCCCC1)(c1ccccc1)c1ccccc1
inactive: [1] -11.2% | [2] -8.35% | [3] 13.9% | [4] 10.8% | [5] 30.2% | [6] -20.6%

CCCC(CCc1ccccc1)C(=O)NC(N)=O (stereo not given)
inactive: [1] 4.5% | [2] -5.6% | [3] 1.45% | [4] 2.55% | [5] 42.7% | [6] 1.4%

CCC(CC)c1nc2c([nH]1)c(=O)n(C)c(=O)n2C
inactive: [1] -34% | [2] 8.1% | [3] 5.3% | [4] -32.5% | [5] -7.2% | [6] -10.3%

COc1cc2c(cc1OC)C(=O)N(c1ccc(O)cc1)C2=O
inactive: [1] -8.25% | [2] -17.6% | [3] -7.8% | [4] 20.8% | [5] 12.3% | [6] 3.9%

NC(CC(=O)O)CC(=O)O
inactive: [1] 12.9% | [2] 2.6% | [3] 1.8% | [4] 14.7% | [5] 5.65% | [6] 17.8%

COCCN(CCOC)C1C2=C(CCCC2)OS(=O)(=O)C1c1ccccc1 (stereo not given)
inactive: [1] 26.9% | [2] -4.75% | [3] 6.45% | [4] 12.9% | [5] 3.2% | [6] 0.05%

OCC12CCCC(OC1)O2 (stereo not given)
inactive: [1] -8.6% | [2] -14.7% | [3] -25.9% | [4] 0.2% | [5] 13.8% | [6] -4.65%

c1ccc(-c2cc(-c3ccccc3)c3ccc4c(-c5ccccc5)cc(-c5ccccc5)c5ccc2c3c54)cc1
inactive: [1] -43% | [2] -17.4% | [3] -14.3% | [4] 11.6% | [5] -18.9% | [6] -26.2%

Cc1nc(N)[nH]c(=O)c1CCCN(c1ccccc1)S(=O)(=O)c1ccc(N)cc1
inactive: [1] 9.4% | [2] -1.35% | [3] -2.3% | [4] -22.9% | [5] -2.35% | [6] 19.6%

NC(=O)C1C2CC3C(C2)C31 (stereo not given)
inactive: [1] 2.9% | [2] 11.2% | [3] -1% | [4] -1% | [5] 3.4% | [6] 4.95%

CC(=O)c1cccc(NC(=O)c2c(Br)c(Br)c(Br)c(Br)c2C(=O)O)c1
inactive: [1] -7.25% | [2] -12.6% | [3] 2.95% | [4] 0.2% | [5] -0.25% | [6] -3.1%

OCC1OC(n2cnc3c([Se]Cc4ccccn4)ncnc32)C(O)C1O (stereo not given)
inactive: [1] 40% | [2] -0.6% | [3] 32% | [4] -3.75% | [5] -3.4% | [6] 7.5%

CCCN1C(=O)CC(NC(C)=O)C1=O (stereo not given)
inactive: [1] -2.85% | [2] 6.45% | [3] 8.1% | [4] -17.9% | [5] -5.85% | [6] 9.65%

N#CCC1C2CC3C(C2=O)C13 (stereo not given)
inactive: [1] -0.6% | [2] 5.85% | [3] -2.2% | [4] 22.4% | [5] 4.65% | [6] -39.8%

CCCCN(CCCC)S(=O)(=O)c1ccc(OCCOc2ccc(S(=O)(=O)N(CCCC)CCCC)cc2)cc1
inactive: [1] 10.7% | [2] -1.4% | [3] 15.2% | [4] -12.4% | [5] -5.1% | [6] 7.75%

COc1ccccc1NC(=O)C(CC(C(=O)Nc1ccccc1OC)/C(C)=N/Nc1ccc([N+](=O)[O-])cc1[N+](=O)[O-])/C(C)=N/Nc1ccc([N+](=O)[O-])cc1[N+](=O)[O-] (stereo not given)
inactive: [1] 14.8% | [2] 4.95% | [3] 19.6% | [4] 10.6% | [5] 17.8% | [6] 32.4%

O=C(O)c1cccc(S(=O)(=O)NN2C(=O)CSC2c2ccccc2Cl)c1 (stereo not given)
inactive: [1] 28.5% | [2] -3.95% | [3] 2.85% | [4] 5.9% | [5] 12.7% | [6] 28.7%

CCCNC(=O)CCC(=O)NS(=O)(=O)c1ccc(Cl)cc1
inactive: [1] -14.4% | [2] -3.05% | [3] 16.5% | [4] -16.4% | [5] 16.1% | [6] 7.15%

N#CCCc1nc(N)nc(N)n1
inactive: [1] -19.7% | [2] -3.7% | [3] -26.9% | [4] -60.3% | [5] -17.7% | [6] 5.85%

OC(c1cccc(OCc2ccccc2)c1)c1ccccn1 (stereo not given)
inactive: [1] 4.95% | [2] -6.6% | [3] 2.15% | [4] -20.9% | [5] 2.15% | [6] 2%

N#Cc1nc(-c2ccco2)oc1N
inactive: [1] -20.8% | [2] 1.85% | [3] -23.2% | [4] 3% | [5] -10.2% | [6] -5.8%
